Among all 1,900 compounds or so, about 250 (13%) were called active. Another 4% or so got no clear call; they are omitted. These entries were drawn from the full list. Measured potencies and affinities stand elsewhere. Unmarked numbers belong to inactive results.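 The calls were made as follows: active = fitted curve reaches 40% rescue activity at or below the top valid dose, in every test run; inconclusive = test runs disagree, some active and some inactive; inactive = every run misses the threshold or moves the wrong way.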

The nature of the assay: suppressors of statin myotoxicity in myotubes, dose response, cell-based, C2C12 myotubes, ATP luminescence, cherry pick (AID 624405).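 Also: myotubes are challenged with simvastatin at 10 µM to lower ATP.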 The conditions noted are these: C2C12 myotubes + simvastatin, 48 h, scaled: DMSO wells 0, geranylgeraniol wells 100; series mostly up to 19.5 µM; rescue activity (ATP increase): at the top concentration.
In the case of `C[C@@H]1CN([C@@H](C)CO)C(=O)Cc2cc(NC(=O)C3CC3)ccc2O[C@H]1CN(C)Cc1ccc(Oc2ccccc2)cc1`, the “rescue activity (ATP increase)” value was 26.8%.

As for `C[C@@H]1CN([C@@H](C)CO)C(=O)Cc2cc(NC(=O)C3CCCCC3)ccc2O[C@H]1CN(C)Cc1ccc(Oc2ccccc2)cc1`, the “rescue activity (ATP increase)” value was 17.8%. The same measure for `CCCCNc1ncnc2c1cnn2Cc1ccc(Cl)cc1`: -49%. Under `O=C(CCn1c(SCC(=O)NCc2ccco2)nc2ccccc2c1=O)NCCc1ccccc1` stands 38.7%; under `COCCCn1c(SCC(=O)NCc2ccco2)nc2sc3c(c2c1=O)CCC3`, 29.6%; under `COc1ccc(OCC(=O)Nc2nnc(S(=O)(=O)N3CCCCCC3)s2)cc1`, -8.53%. For `Cc1cnc(C(=O)Nc2nccs2)cn1`, the “rescue activity (ATP increase)” value is -34%. Take `CCN(CC)S(=O)(=O)c1cccc(-c2nnc(SCC(=O)NCCC3=CCCCC3)n2N)c1`: the “rescue activity (ATP increase)” value is 5.05%. The same measure for `CCN(C(C)=O)c1cccc2ccccc12`: -3.21%; for `CCC(C)NS(=O)(=O)c1ccc(NC(=O)C2CCN(C(=O)c3ccco3)CC2)cc1` (configuration not stated): -1.8%; for `CC1CCCN(S(=O)(=O)c2ccc(NC(=O)C3CCN(C(=O)c4ccco4)CC3)cc2)C1` (configuration not stated): 10.1%.

Consider `CCC1CCCCN1S(=O)(=O)c1ccc(NC(=O)C2CCN(C(=O)c3ccco3)CC2)cc1` (configuration not stated), for which the “rescue activity (ATP increase)” value is -13.4%.

As to `CC1CCN(S(=O)(=O)c2ccc(NC(=O)c3ccco3)cc2)CC1`, the “rescue activity (ATP increase)” value was 3.41%. Under `C[C@@H]1CCCCO[C@@H](CN(C)C(=O)Nc2cccc3ccccc23)[C@H](C)CN([C@H](C)CO)C(=O)c2cc(NC(=O)c3ccncc3)ccc2O1` stands 32.2%. `C[C@H]1CN([C@@H](C)CO)S(=O)(=O)c2ccc(-c3ccc(C(=O)N(C)C)cc3)cc2O[C@@H]1CN(C)C(=O)Cc1ccccn1`: the “rescue activity (ATP increase)” value is 32.9%. For the compound `CCOc1ncnc2c1[nH]c1ccccc12`, the “rescue activity (ATP increase)” value is 13.5%. `COc1ccc(CN(C)C[C@@H]2Oc3ccc(NC(=O)CCC(F)(F)F)cc3CC(=O)N([C@H](C)CO)C[C@H]2C)cc1`: the “rescue activity (ATP increase)” value is 27.9% [at 21 µM]. Consider `COc1ccc(S(=O)(=O)Nc2ccc3c(c2)C(=O)N([C@H](C)CO)C[C@H](C)[C@@H](CN(C)S(=O)(=O)c2ccc(F)cc2)OCCCC[C@@H](C)O3)cc1`, for which the “rescue activity (ATP increase)” value was 25.5%. Under `O=C(O)CCC(=O)OCC1CCCCC1` stands -4.14%; under `CC(C)NC(=O)Cn1c(=O)n(CC(=O)N2CCCCC2)c(=O)c2sccc21`, -3.24%.

On to `C[C@H]1CN([C@@H](C)CO)C(=O)c2cc(C#CC3CC3)cnc2O[C@@H]1CN(C)S(C)(=O)=O`, for which the “rescue activity (ATP increase)” value was 2.75%. For the compound `C[C@@H]1CN([C@H](C)CO)C(=O)c2cc(NS(C)(=O)=O)ccc2O[C@@H](C)CCCCO[C@@H]1CN(C)S(=O)(=O)c1ccc(Cl)cc1`, the “rescue activity (ATP increase)” value was 15.7%. The same measure for `O=c1c2c([nH]c3ccc(Br)cc13)CCCC2`: -17.7%; for `O=C(CCn1cccc1)NC1CCCc2ccccc21` (configuration not stated): 9.33%. As for `Cc1ccc(CN(C(=O)c2ccco2)C(C(=O)NC2CCCC2)c2ccc(N3CCOCC3)cc2)cc1` (configuration not stated), the “rescue activity (ATP increase)” value is 0.628%. The same measure for `COc1ccc(NC(=O)Nc2ccc3c(c2)C(=O)N([C@H](C)CO)C[C@H](C)[C@@H](CN(C)Cc2ccc(C(F)(F)F)cc2)OCCCC[C@H](C)O3)cc1`: 14%; for `Cc1ccc(S(=O)(=O)N(C)C[C@@H]2Oc3c(NC(=O)Nc4ccccc4)cccc3C(=O)N([C@@H](C)CO)C[C@@H]2C)cc1`: 36.3%; for `Cc1ccc(S(=O)(=O)N(C)C[C@@H]2Oc3c(NC(=O)Nc4ccccc4)cccc3C(=O)N([C@H](C)CO)C[C@@H]2C)cc1`: 33.4%. Under `Cc1ccc(S(=O)(=O)N(C)C[C@@H]2Oc3c(NC(=O)Nc4ccccc4)cccc3C(=O)N([C@H](C)CO)C[C@H]2C)cc1` stands -25.3%. Under `C[C@@H]1CN([C@H](C)CO)C(=O)c2cccc(NC(=O)Nc3ccccc3)c2O[C@@H]1CN(C)S(=O)(=O)c1ccccc1` stands 26.7%; under `c1cnc2ccc(C(c3nnnn3C3CCCC3)N3CCN(c4nc5ccccc5s4)CC3)cc2c1` (configuration not stated), 5.08%.

Regarding `CC(C)NC(=O)CN1C(=O)NC(CCc2ccccc2)C1=O` (configuration not stated), the “rescue activity (ATP increase)” value was -27.9%.

Regarding `CCCn1c2c(c(O)c(C(=O)NC)c1=O)CCCC2`, the “rescue activity (ATP increase)” value was 32.2%. The same measure for `C[C@H]1CN([C@@H](C)CO)S(=O)(=O)c2ccc(C#CC3CCCCC3)cc2O[C@H]1CN(C)C(=O)Cc1ccncc1`: -18.7%; for `COc1ccc(S(=O)(=O)N2CCOCC2)cc1NC(=O)CSc1ncccn1`: -4.59%. The same measure for `Cc1c(N=Cc2c(O)n(Cc3ccco3)c(=O)c3ccccc23)c(=O)n(-c2ccccc2)n1C`: 27.1%; for `CCOC(=O)C1CCN(S(=O)(=O)c2nc3nc(C)cc(C)n3n2)CC1`: -11.5%; for `O=C(NNC(=O)c1ccncc1)Nc1ccc(N=Nc2ccccc2)cc1`: -47.4%. On to `COc1ccc(C#Cc2ccc([C@H]3[C@H]4CN(C(=O)c5ccncc5)CCCCN4[C@H]3CO)cc2)cc1`, for which the “rescue activity (ATP increase)” value was 28.5% [at 21 µM]. Under `C[C@@H]1CN([C@@H](C)CO)C(=O)c2cc(NS(=O)(=O)c3cccs3)ccc2O[C@@H]1CN(C)Cc1ccc2c(c1)OCO2` stands 31.3%; under `C[C@H]1CN([C@@H](C)CO)C(=O)c2cccc(NS(=O)(=O)c3cccs3)c2O[C@@H]1CN(C)C(=O)Nc1ccc(C(F)(F)F)cc1`, -2.23%.

Turning to `Cc1cccc(OCC(=O)Nc2cc(C)ccc2O)c1`, the “rescue activity (ATP increase)” value was 23.5%.

For the compound `Cc1ccc(-c2noc(-c3cccs3)n2)cc1`, the “rescue activity (ATP increase)” value is -4.64%. The same measure for `COc1ccccc1-c1noc(-c2ccncc2)n1`: 8.68%; for `Cc1ccc(C(=O)OCC(=O)Nc2ccc3c(c2)OCO3)cc1S(=O)(=O)N1CCOCC1`: -31.5%. Take `CCOC(=O)C(C)n1nc(/C=C/c2ccccc2)ccc1=O` (configuration not stated): the “rescue activity (ATP increase)” value is -17.3%. For `C[C@@H]1CN([C@@H](C)CO)C(=O)Cc2cc(NC(=O)Cc3cn(C)c4ccccc34)ccc2O[C@H]1CN(C)Cc1ccc(Oc2ccccc2)cc1`, the “rescue activity (ATP increase)” value is 10.6%.

`O=C(Nc1nc2c(s1)CCCC2)c1ccc(Br)o1`: the “rescue activity (ATP increase)” value was -45%. The same measure for `C[C@H](CO)N1C[C@H](C)[C@@H](CN(C)S(=O)(=O)c2cn(C)cn2)Oc2ccc(NC(=O)Nc3ccc(C(F)(F)F)cc3)cc2C1=O`: 17.3%; for `C[C@H](CO)N1C[C@H](C)[C@@H](CN(C)S(=O)(=O)c2ccc(Cl)cc2)Oc2c(NC(=O)Nc3ccc(C(F)(F)F)cc3)cccc2C1=O`: 1.28%; for `C[C@H](N)c1nnc(SCC(=O)c2ccc(Cl)cc2)o1`: 19%. Under `CC(C)CC#Cc1cnc2c(c1)C(=O)N([C@@H](C)CO)C[C@@H](C)[C@H](CN(C)S(=O)(=O)c1cccs1)O2` stands 0.138%.

The record behind these values is PubChem BioAssay AID624405 (Broad Institute, 2012).
